According to PubChem BioAssay AID1347426 (Functional Genomics Laboratory (NCATS/FGL), 2020):
About 1,400 (4.5%) of roughly 31,000 sequences were called active.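 The calls were made as follows: active = median seed-adjusted z-score above 1 or below -1; inactive = the rest.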 The entries come from a sample that favours actives as a whole.

Assay: Novel Modifiers of Survival Motor Neuron (SMN) Protein: Gene Identification via Genome-wide siRNA Screen;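 also: luminescence tracks full-length SMN protein made from the SMN2 reporter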
Conditions: HEK293T SMN2-luciferase reporter, siRNA knockdown, 72 h; actives lie on both sides
Method in brief: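 siRNA screen, 10418 genes ×3 siRNAs; 1 pmol/well, lipid reverse transfection into HEK293T SMN2-luc reporter line. 72 h, 37 °C, 5% CO2; ONE-Glo readout. Data: neg-ctrl normalized, log10, MAD; hit = MAD >1.0 or < -1.0.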

Sequence	median seed-adjusted z-score
GGCAAAAUCUGGACACCAUTT against TFAP4	-0.0515 (inactive)
UGCACGAUCUUCUACCCAATT against TKTL1	-0.495 (inactive)
GAAUCUGUCAGGAAUGACATT against RARB	0.409 (inactive)
GAAAUCUUCUUACGAAAAATT against XPO7	0.546 (inactive)
CCAACAUGCUAAUCACCUATT against MAP3K12	-0.6 (inactive)
CAUCCAACGACAAUCUAUATT against ATP1A2	0.248 (inactive)
GCAGAGCGGGUUAAAAUGATT against DNAJC2	-0.0357 (inactive)
GAAGAGCCGUAUGAUCGAATT against ZNF432	-0.124 (inactive)
GCACCAGCCUUAACCCUCATT against RAB1B	1.55 (active)
GCUGAGGAGUCAGUGCAUGTT against TNFRSF18	0.154 (inactive)
CAAGCUGUCUAAGUCCAAATT against NOVA1	-0.486 (inactive)
GAACAGUCCCUGGUUCCCATT against ECSIT	-0.116 (inactive)
UCACUGUCCCAGACACCAATT against EPO	0.148 (inactive)
CAACGGCUCUUAGACCACATT against SPRY4	-1.23 (active)
GAGGAUUACUAAUUGAUCUTT against CHM	0.743 (inactive)
CAUUCGGUAUUUUAUUCUATT against SNRPD1	-2.97 (active)
CACCUGAAGUAAAUCGGAUTT against SF3B14	-1.26 (active)
CGAGAUAACUACUGCCGAUTT against PCOLCE2	-1.15 (active)
GCGUCGUGGUCAUGAACAATT against PIP5K1C	-0.13 (inactive)
AGGACCAAAUGUCAAUUUATT against IL1RN	0.283 (inactive)
GAAGCAGGGUUAAAGCGGATT against PRDM2	1.12 (active)
GAUGAUUCGUUGGUAUCUATT against GRIA2	-1.02 (active)
GUACCCUGGAGGAAAGCGATT against GNRH2	1.13 (active)

Sequence	median seed-adjusted z-score
GGGAGUCUUUCUUCGGGAATT against ABCG1	-0.609 (inactive)
GCAAUGAACUCAACAGCUATT against ANGPTL7	0 (inactive)
GGAGCAGUAUUGACAACAATT against NUFIP1	-0.673 (inactive)
GGAGGUCUCAAGUUCAACATT against LENG8	-0.00539 (inactive)
CCACGCUCAUCAUCUCCAATT against SLC4A2	-0.539 (inactive)
GAAGGAGACUAAUGAGCAATT against FGD4	-0.0017 (inactive)
GAAGUUUACUUAUCUGGGUTT against PRKAB1	0.536 (inactive)
CACCUUUUCUGGAUAGAGATT against DSC1	-0.151 (inactive)
CCUUCAAGCUGCAGACUAATT against THBS4	-0.28 (inactive)
GCAUCGUGGUGUCAAGUCATT against ZBTB12	0.0993 (inactive)
CGUGGAUUCUUACGGAAGATT against CIT	-0.0585 (inactive)
GGAGAAGAAUGAGCAACUUTT against ADAM19	0.0996 (inactive)
GCAGAAAGGUGUAACAUAATT against DDI2	1.27 (active)
GGAAACGACCUGUCAAAGATT against PHAX	-0.0716 (inactive)
GCCCUGCGGUACAAUGUCATT against APOBEC2	0.232 (inactive)
CAGACUCCCUCAUCACCAATT against ALAS1	-1.15 (active)
GGUGAUGAGUGUUCCUACATT against KCNA4	-0.634 (inactive)
CAGCAACCAUGGAAAUCGATT against MYST4	0.138 (inactive)
GACCGUACGAGGCAAGUAATT against PAX1	-0.111 (inactive)
GGACCACAAUGUACGGAAATT against ATP13A5	0.241 (inactive)
GCUGCGAAAGGAUCUCAAATT against UBE3B	0.0972 (inactive)
GAUCCGUUGGUGCAUGAAATT against ABHD2	-1.21 (active)
GAUGUACCUUGAUACAGUATT against IDH3A	0.137 (inactive)

Sequence	median seed-adjusted z-score
GGAACUUGGUUGUAGAGCUTT against SVIL	0.0852 (inactive)
ACCACGCAUUAAAACCAAATT against PRKCE	0.568 (inactive)
GUACCUGCGGGAUUACUCATT against CCT7	-0.246 (inactive)
GCAGAACUGCUGCUACAGATT against ANKZF1	0.176 (inactive)
AGAAAUUGGUGUUCAGAAUTT against GTF2F2	-1.14 (active)
CGACAAGAUCAAAUACCCATT against LZTR1	0.293 (inactive)
CCGUCAUUGUCAACCGGAATT against SLC4A5	1.3 (active)
CCAAGACUCCAACCAUUUUTT against IKZF4	-0.426 (inactive)
AAUGGAACCUGUAAGUGUATT against GCN5L2	0.013 (inactive)
CUCUAAUGUUAAUCCGAGATT against MED14	-3.22 (active)
GGAGAUCGUUCUGCACAGATT against PAEP	-0.0632 (inactive)
UUACAUUGAUUACACUGGATT against RBM24	0.0471 (inactive)
CGCCAUCUGUGUAACUUCATT against CARD9	-0.325 (inactive)
CUGUUUGGUUUAUUCGAUUTT against ZW10	0.199 (inactive)
CAGUUAUACUCAGAAGAGATT against ZNF155	0.698 (inactive)
CGGACCCGCUGAGACAUUATT against HOXB6	-0.168 (inactive)
GGAAUAGAACAAUUGAAAATT against ZDHHC3	0.229 (inactive)
AUAGUUGACUAUUCUGAAATT against CCL18	0.169 (inactive)
GCAAGGCAGCUGUUCUGAATT against PGLS	0.188 (inactive)
GCAAUUUGCUGUUGCCGAATT against RHBDD1	0.00277 (inactive)
GGUUGCCCAUCUUACUCUATT against ZNF470	-1.26 (active)
GGGCUUAGGUGUGAUCAUUTT against USH2A	0.0673 (inactive)
CAAUUUUGCAGGCAACUUUTT against SCYE1	0.437 (inactive)
